Measurements from paper PMC11006913.

target: HOXC9 (Homo sapiens, UniProt P31274 178-260, R193K); assay: PBM; 200 nM protein, PBS; details: dsDNA, one strand shown
Sequence (P31274 178-260 R193K): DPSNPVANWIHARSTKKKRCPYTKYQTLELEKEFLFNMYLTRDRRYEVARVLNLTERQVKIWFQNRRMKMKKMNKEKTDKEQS

Row | Sequence | binding signal
1 | ATTTAACA | 11.6 upbm affinity estimate (log intensity, higher = more binding, comparable within an allelic series)
2 | CGTTAAAG | 11.3 upbm affinity estimate (log intensity, higher = more binding, comparable within an allelic series)
3 | GAGATAAA | 11.1 upbm affinity estimate (log intensity, higher = more binding, comparable within an allelic series)
4 | CGGGAGCC | 9.62 upbm affinity estimate (log intensity, higher = more binding, comparable within an allelic series)
5 | CTGTTATA | 11.5 upbm affinity estimate (log intensity, higher = more binding, comparable within an allelic series)
6 | CCCCAGCC | 9.69 upbm affinity estimate (log intensity, higher = more binding, comparable within an allelic series)
7 | TCCTTCGA | 9.72 upbm affinity estimate (log intensity, higher = more binding, comparable within an allelic series)
8 | CGCATTTA | 11.2 upbm affinity estimate (log intensity, higher = more binding, comparable within an allelic series)
9 | ATCTACTA | 10.8 upbm affinity estimate (log intensity, higher = more binding, comparable within an allelic series)
10 | CTCACCAG | 9.75 upbm affinity estimate (log intensity, higher = more binding, comparable within an allelic series)
11 | TGATTGCA | 11.2 upbm affinity estimate (log intensity, higher = more binding, comparable within an allelic series)
12 | TAAAGTGA | 11.4 upbm affinity estimate (log intensity, higher = more binding, comparable within an allelic series)
13 | CTGGACGC | 9.69 upbm affinity estimate (log intensity, higher = more binding, comparable within an allelic series)
14 | CCGTTATA | 11.2 upbm affinity estimate (log intensity, higher = more binding, comparable within an allelic series)
15 | ATATTGCA | 11.3 upbm affinity estimate (log intensity, higher = more binding, comparable within an allelic series)
16 | GAGAGCTC | 9.3 upbm affinity estimate (log intensity, higher = more binding, comparable within an allelic series)
17 | ATGTTAAC | 11.1 upbm affinity estimate (log intensity, higher = more binding, comparable within an allelic series)
18 | CCTCCAGG | 9.34 upbm affinity estimate (log intensity, higher = more binding, comparable within an allelic series)
19 | CTGCATAA | 11.2 upbm affinity estimate (log intensity, higher = more binding, comparable within an allelic series)
20 | AGGACGTG | 9.75 upbm affinity estimate (log intensity, higher = more binding, comparable within an allelic series)

Row | Sequence | binding signal
21 | CATTTAGA | 11.3 upbm affinity estimate (log intensity, higher = more binding, comparable within an allelic series)
22 | CCGGAAGG | 9.73 upbm affinity estimate (log intensity, higher = more binding, comparable within an allelic series)
23 | CGGTGCCA | 9.49 upbm affinity estimate (log intensity, higher = more binding, comparable within an allelic series)
24 | GGGCCCCC | 9.51 upbm affinity estimate (log intensity, higher = more binding, comparable within an allelic series)
25 | ATTATCGG | 11.4 upbm affinity estimate (log intensity, higher = more binding, comparable within an allelic series)
26 | AGGGGGTG | 9.39 upbm affinity estimate (log intensity, higher = more binding, comparable within an allelic series)
27 | CGTAAAGA | 11.2 upbm affinity estimate (log intensity, higher = more binding, comparable within an allelic series)
28 | CGGTCCAG | 9.64 upbm affinity estimate (log intensity, higher = more binding, comparable within an allelic series)
29 | ATAGTCAA | 10.8 upbm affinity estimate (log intensity, higher = more binding, comparable within an allelic series)
30 | GCCCCAGC | 9.62 upbm affinity estimate (log intensity, higher = more binding, comparable within an allelic series)
31 | ATGAACTA | 10.9 upbm affinity estimate (log intensity, higher = more binding, comparable within an allelic series)
32 | AGTATAAC | 11 upbm affinity estimate (log intensity, higher = more binding, comparable within an allelic series)
33 | AGACCAGG | 9.61 upbm affinity estimate (log intensity, higher = more binding, comparable within an allelic series)
34 | CACTAATA | 11.4 upbm affinity estimate (log intensity, higher = more binding, comparable within an allelic series)
35 | ATATGAAA | 11.4 upbm affinity estimate (log intensity, higher = more binding, comparable within an allelic series)
36 | ATTGTATG | 11.1 upbm affinity estimate (log intensity, higher = more binding, comparable within an allelic series)
37 | GGGGGGCA | 9.49 upbm affinity estimate (log intensity, higher = more binding, comparable within an allelic series)
38 | AGGCTCCC | 9.51 upbm affinity estimate (log intensity, higher = more binding, comparable within an allelic series)
39 | TTATACAA | 11.2 upbm affinity estimate (log intensity, higher = more binding, comparable within an allelic series)
40 | GGGCACGA | 9.76 upbm affinity estimate (log intensity, higher = more binding, comparable within an allelic series)

target: PROP1 (Homo sapiens, UniProt O75360 56-141); assay: PBM; 200 nM protein, PBS; details: dsDNA, one strand shown
Sequence (O75360 56-141): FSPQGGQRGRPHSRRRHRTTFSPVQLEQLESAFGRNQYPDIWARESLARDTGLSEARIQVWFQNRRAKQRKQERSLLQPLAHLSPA

Row | Sequence | binding signal
41 | CGGGAGCC | 6.62 upbm affinity estimate (log intensity, higher = more binding, comparable within an allelic series)
42 | CTGGACGC | 6.69 upbm affinity estimate (log intensity, higher = more binding, comparable within an allelic series)
43 | CGGTGCCA | 6.41 upbm affinity estimate (log intensity, higher = more binding, comparable within an allelic series)

target: PROP1 (Homo sapiens, UniProt O75360 56-141, R99H); assay: PBM; 200 nM protein, PBS; details: dsDNA, one strand shown
Sequence (O75360 56-141 R99H): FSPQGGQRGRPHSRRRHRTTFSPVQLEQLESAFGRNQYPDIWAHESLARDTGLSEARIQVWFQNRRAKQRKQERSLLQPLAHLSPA

Row | Sequence | binding signal
44 | CGGGAGCC | 6.7 upbm affinity estimate (log intensity, higher = more binding, comparable within an allelic series)
45 | CTGGACGC | 6.62 upbm affinity estimate (log intensity, higher = more binding, comparable within an allelic series)
46 | CGGTGCCA | 6.46 upbm affinity estimate (log intensity, higher = more binding, comparable within an allelic series)

target: HOXC9 (Homo sapiens, UniProt P31274 178-260, R222W); assay: PBM; 200 nM protein, PBS; details: dsDNA, one strand shown
Sequence (P31274 178-260 R222W): as the sequence (P31274 178-260 R193K) above, with K16R, R45W counted along it

Row | Sequence | binding signal
47 | CGGGAGCC | 9.69 upbm affinity estimate (log intensity, higher = more binding, comparable within an allelic series)
48 | CCCCAGCC | 9.68 upbm affinity estimate (log intensity, higher = more binding, comparable within an allelic series)
49 | TCCTTCGA | 9.84 upbm affinity estimate (log intensity, higher = more binding, comparable within an allelic series)
50 | CTCACCAG | 9.9 upbm affinity estimate (log intensity, higher = more binding, comparable within an allelic series)
51 | CTGGACGC | 9.74 upbm affinity estimate (log intensity, higher = more binding, comparable within an allelic series)
52 | CCGTTATA | 10.3 upbm affinity estimate (log intensity, higher = more binding, comparable within an allelic series)
53 | GAGAGCTC | 9.65 upbm affinity estimate (log intensity, higher = more binding, comparable within an allelic series)
54 | CCTCCAGG | 9.67 upbm affinity estimate (log intensity, higher = more binding, comparable within an allelic series)
55 | AGGACGTG | 9.71 upbm affinity estimate (log intensity, higher = more binding, comparable within an allelic series)
56 | CCGGAAGG | 9.78 upbm affinity estimate (log intensity, higher = more binding, comparable within an allelic series)
57 | CGGTGCCA | 9.58 upbm affinity estimate (log intensity, higher = more binding, comparable within an allelic series)
58 | GGGCCCCC | 9.4 upbm affinity estimate (log intensity, higher = more binding, comparable within an allelic series)
59 | AGGGGGTG | 9.42 upbm affinity estimate (log intensity, higher = more binding, comparable within an allelic series)
60 | CGGTCCAG | 9.63 upbm affinity estimate (log intensity, higher = more binding, comparable within an allelic series)
61 | GCCCCAGC | 9.7 upbm affinity estimate (log intensity, higher = more binding, comparable within an allelic series)
62 | AGACCAGG | 9.71 upbm affinity estimate (log intensity, higher = more binding, comparable within an allelic series)
63 | GGGGGGCA | 9.28 upbm affinity estimate (log intensity, higher = more binding, comparable within an allelic series)
64 | AGGCTCCC | 9.47 upbm affinity estimate (log intensity, higher = more binding, comparable within an allelic series)
65 | GGGCACGA | 9.89 upbm affinity estimate (log intensity, higher = more binding, comparable within an allelic series)

target: PROP1 (Homo sapiens, UniProt O75360 56-141, F88S); assay: PBM; 200 nM protein, PBS; details: dsDNA, one strand shown
Sequence (O75360 56-141 F88S): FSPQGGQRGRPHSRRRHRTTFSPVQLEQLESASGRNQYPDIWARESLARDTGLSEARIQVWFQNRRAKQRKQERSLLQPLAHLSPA

Row | Sequence | binding signal
66 | CGGGAGCC | 6.53 upbm affinity estimate (log intensity, higher = more binding, comparable within an allelic series)
67 | CTGGACGC | 6.59 upbm affinity estimate (log intensity, higher = more binding, comparable within an allelic series)
68 | CGGTGCCA | 6.5 upbm affinity estimate (log intensity, higher = more binding, comparable within an allelic series)
